Measured potencies and affinities stand elsewhere. The source made the active and inactive calls. The rule behind the calls is not given here.
Biological target: CAAX prenyl protease 2 (Homo sapiens) (UniProt Q9Y256)
Assay: human Rce1 protease inhibitors, dose response, biochemical, yeast membranes, quenched-peptide fluorescence, cherry-pick (AID 588849)
Details: yeast membrane fractions expressing human Rce1, quenched-peptide fluorescence, 4 h; series mostly up to 10 µM; activity change, negative = inhibition: at the top concentration

Chain of CAAX prenyl protease 2 (Homo sapiens) (Q9Y256 whole entry, looked up): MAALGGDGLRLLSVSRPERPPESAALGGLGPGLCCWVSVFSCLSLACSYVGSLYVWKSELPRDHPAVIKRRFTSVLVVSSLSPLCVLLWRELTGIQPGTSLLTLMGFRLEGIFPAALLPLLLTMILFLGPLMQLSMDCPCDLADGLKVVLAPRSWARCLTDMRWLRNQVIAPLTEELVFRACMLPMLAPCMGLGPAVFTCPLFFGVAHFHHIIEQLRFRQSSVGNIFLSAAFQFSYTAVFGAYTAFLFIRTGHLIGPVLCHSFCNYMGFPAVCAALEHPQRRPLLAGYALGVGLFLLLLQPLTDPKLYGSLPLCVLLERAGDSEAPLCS

Activity change, negative = inhibition, inactive:
COc1cccc(/C=N/NC(=O)c2nnn(-c3nonc3N)c2C(C)C)c1OCc1ccc(F)cc1 -10.8%, Cc1cc(N2CCN(C(c3ccccc3)c3ccccc3)CC2)n2ncnc2n1 7.07%, COc1cc(-c2nc3ccccn3c2/N=C/c2cccc(OC)c2O)ccc1O -16%, CCOC(=O)c1cc2c(=O)n3cccc(C)c3nc2n(CC(C)C)c1=NC(=O)c1ccco1 -18.3%, CCCCOC(=O)Nc1nc(C)c(C(=O)OCC)s1 2.25%, COc1ccc(-c2nc(CC(=O)O)cs2)cc1OC -9.08%, Cc1ccc2nc(N(CCN(C)C)C(=O)c3ccc4ccccc4c3)sc2c1 -9.24%, COc1ccc(-c2cn3ccccc3n2)cc1[N+](=O)[O-] -0.851%, Cc1cccc(-c2nnc(SCc3ccc(C#N)cc3)n2Cc2ccco2)c1 -2.37%, COc1ccc(-n2c(SCc3ccc([N+](=O)[O-])cc3)nnc2-c2ccc(C)cc2)cc1 -12.3%, O=C(O/N=C\c1ccc(N2CCCCC2)c([N+](=O)[O-])c1)c1cccc(C(F)(F)F)c1 -8.18%, CCCCOc1ccc(Cc2c(COCC)[nH]c(=S)[nH]c2=O)cc1 -12.1%, COCc1c(Br)c(C)[nH]c(=O)c1C#N -4.46%, CC1CCN(C(=O)C2CCN(S(=O)(=O)c3ccc(-n4cnnn4)cc3)CC2)CC1 -8.19%, CC(C)C[C@H](NC(=O)c1nc[nH]c1C(=O)N1CCNCC1)C(=O)OCc1ccccc1 -2.67%, CN(C)CC(C)(C)CNC(=S)NCc1ccc2c(c1)OCO2 -17.6%, NC(=O)CCCn1c(C(=O)c2cc(Cl)c(N)c(Cl)c2)c2ccc(C(F)(F)F)cc2[n+]1[O-] -4.43%, COC(C/C=C/[C@H](O)[C@@H](C)OCc1ccccc1)OC 15.6%, COC(=O)c1cnn2c3c(c(C)nc12)CCCC3 -3.96% [at 3.5 µM], COc1cccc(-c2nc(C#N)c(N3CCN(C(=O)c4ccco4)CC3)o2)c1 29%, O=C(O)CCC(=O)c1ccc(-c2ccccc2)cc1 -1.99%
